A short description of assay [1]: qHTS to identify inhibitors of the type 1 interferon - major histocompatibility complex class I in skeletal muscle: primary screen against the NCATS LOPAC collection (AID 1347405).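 Also: lytic HiBiT luminescence reporting HLA-B protein level; % is scaled to controls: 0 for no effect and ±100 for the full control effect.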 The method in brief:
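Immortalized human C25cl48 myoblasts with HiBiT knocked into endogenous HLA-B*08:01 were stimulated with 4.0 ng/ml IFN-beta and given compounds in a 7-point, 1:4.3 titration from 46 uM final; after 24 hrs, lytic HiBiT luminescence was read.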
In general terms: qHTS replaces the single test concentration by a dilution series.

Assay [2] can be described thus: qHTS to identify inhibitors of the type 1 interferon - major histocompatibility complex class I in skeletal muscle: primary screen against the NCATS Pharmaceutical Collection (AID 1347407).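 Also: luminescence of HiBiT knocked into endogenous HLA-B as interferon-induced MHC class I level; % is scaled to controls: 0 for no effect and ±100 for the full control effect.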 The method in brief:
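A qHTS format is used: 8-point, 1:5 compound series with 46 uM top final concentration, applied alongside 4 ng/ml IFN-beta to HLA-B*08:01-HiBiT knock-in myoblasts. Luminescence is measured after 24 h treatment.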

Assay [3] is described as follows: qHTS for inhibitors of adenylyl cyclases using a fission yeast platform: a pilot screen against the NCATS LOPAC library (AID 1347410).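 Also: plate controls were DMSO vehicle for no effect and DPI positive control for full effect.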 An outline of the steps:
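Inhibition of GNAS-stimulated AC9 activity in S. pombe was inferred from derepression of a PKA-repressed fbp1-GFP reporter, measured as cytometric fluorescence after 18 h at 30C with compounds at up to 57 µM.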

The target in assay [4] is Protein phosphatase 1D (Homo sapiens) (UniProt O15297). The experiment in a line: RapidFire Mass Spectrometry qHTS Assay for Modulators of WT P53-Induced Phosphatase 1 (WIP1) (AID 1347424).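 Also: amount of dephosphorylated VEPPL-S-QETFS peptide product formed by WIP1; plate controls were DMSO wells for no effect and GSK830371 inhibitor control at 10 µM for full effect.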 An outline of the steps:
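WIP1 (10 nM final) was preincubated 1 h at room temperature with compounds in Tris-HCl pH 7.5, 30 mM MgCl2, TCEP, EGTA, BSA; 2 uM VEPPL-pS-QETFS phosphopeptide was added for 5 min, quenched with formic acid, and dephosphorylated product quantified by RapidFire MS.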

For assay [5] the target is unchanged. The experiment in a line: Rhodamine-PBP qHTS Assay for Modulators of WT P53-Induced Phosphatase 1 (WIP1) (AID 1347425). Also: % of control where 0% means no effect. An outline of the steps: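 WIP1 (5 nM final) was preincubated with compound for 1 hour at room temperature. It then dephosphorylated 10 uM VEPPL-pS-QETFS peptide in Tris-HCl pH 7.5 with 30 mM MgCl2. Released Pi was detected by 10 uM Rh-PBP fluorescence (ex 525/em 598 nm) read at 1-min intervals for 11 min, as delta f1 - f0.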

A short description of assay [6]: Primary qHTS for inhibitors of La Crosse Virus (LACV) - induced cell death in SH-SY5Y cells (AID 1508616).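 Also: top concentration of the series differs between compounds; 0% = infected DMSO wells and 100% = uninfected DMSO wells; higher means more rescue of cells from virus-induced death.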 The method in brief:
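Luminescent ATP readout (ATPLite 1step, 5 min room temperature) measured rescue from LACV-induced death after 6 days of infection at 0.01 MOI; normalized to infected DMSO wells and uninfected DMSO wells.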

The target of assay [7] is Lysine-specific demethylase 5B (Homo sapiens) (UniProt Q9UGL1). The experiment in a line: Optimization screen for KDM5B Histone Demethylases FDH coupled qHTS against the LOPAC library (AID 1347166). Also: 0% is about no effect. Conditions: KDM5B demethylation, FDH-coupled NADH fluorescence (FDH is formaldehyde dehydrogenase); at 57.5 µM (top of the series). The method in brief: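 KDM5BDeltaAP (200nM final) preincubated 10 min with compound, then 12.5uM H3K4Me3, 25uM a-ketoglutarate, ascorbate, Fe(II), NAD+ and FDH added; 50mM HEPES pH 7.5, 0.01% Tween-20. NADH fluorescence (340/450 nm) change over 30 min, room temperature.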

A short description of assay [8]: Validation qHTS assay for inhibitors of Activation Induced Cytidine Deaminase (AID): UDG Counterscreen signal (AID 1347427). Also: 0% is about no effect. The method in brief:
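Counterscreen read of UDG activity (2 U/mL, 4/3x) in the FRET deamination format with AID (1 uM, 4/3x), DJC20/DJC23 substrates (250 nM, 4x), 4 h at room temperature. NaOH stop, fluorescence at 560 ex/665 em.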

Assay [9] has as its target Single-stranded DNA cytosine deaminase (Homo sapiens) (UniProt Q9GZX7). Kind of assay: Validation qHTS assay for inhibitors of Activation Induced Cytidine Deaminase (AID): AID signal (AID 1347429). Also: % is scaled to controls: 0 for no effect and ±100 for the full control effect. The method in brief: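 AID and UDG were combined and compounds added at final up to 114 uM, then DJC20/DJC23 FRET substrate was added for 4 hr at room temperature. NaOH was then added for 30 min before fluorescence was read at 540/590 nm.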

In assay [10] the target is Calcium and integrin-binding protein 1 (Homo sapiens) (UniProt Q99828). Kind of assay: Primary qHTS for Identification of Calcium Integrin Binding Protein 1 (CIB1) Competitor (AID 1508620).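 Also: GST tagged CIB1 binding a fluorescein labelled alphaIIb integrin peptide tracer; top concentration of the series differs between compounds; % is scaled to controls: 0 for no effect and ±100 for the full control effect.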 An outline of the steps: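 Fluorescence polarization competition: CIB1-GST (1 uM final) preincubated with compound 15 min at room temperature, then FITC-labeled alphaIIb peptide (100 nM final) added for another 15 min. Polarization read at Ex 480/Em 540.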

A short description of assay [11]: Confirmatory screen NINDS Rhodamine qHTS for Zika virus inhibitors (AID 1347161). Also: nearly all actives have a fitted effect of over 60% in size. Also: potency is read from the fitted curve at half-maximal effect. The method in brief:
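Each compound, titrated, sat 15 min with 25 nM linked protease before 1.5 microM Rhodamine110 substrate went in. Fluorescence gain over the next 15 min, in pH 8.0 Tris with Tween 20, gave Hill-fitted curves.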

Assay [12] has as its system Zika virus NS2B-NS3 protease (linked). The experiment in a line: 384 well plate NINDS AMC confirmatory qHTS for Zika virus inhibitors (AID 1347163). Also: potency is read from the fitted curve at half-maximal effect; nearly all actives have a fitted effect of over 50% in size. Conditions: Recombinant NS2B-NS3 protease, Ac-VKTGKR-AMC fluorescence. The method in brief: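 Linked protease 5/30/60 nM final; cpds up to 1 mM final, ~15 min preinc. Substrate Ac-VKTGKR-AMC 30 microM final. RT, dark, 25 min; FI ex 355/em 460; normalized to no-enzyme/no-inhibitor ctrls.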

The subject of assay [13] is Zika virus NS2B-NS3 protease (linked construct). The experiment in a line: 384 well plate NINDS Rhodamine confirmatory qHTS for Zika virus inhibitors (AID 1347164). Also: potency is read from the fitted curve at half-maximal effect; nearly all actives have a fitted effect of over 65% in size. Conditions: rhodamine-110 peptide substrate fluorescence. An outline of the steps: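 Cleavage of Ac-LKRR-Rhodamine 110 (10 microM final) by linked protease (final 5, 30 or 60 nM) was followed as fluorescence at 485/538 nm after 25 min, room temperature, dark. Compounds preincubated ~15 min.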

Assay [14] in a line: Vero cells viability qHTS for Zika virus inhibitors (AID 1347167). Also: % is scaled to controls: 0 for no effect and ±100 for the full control effect. The method in brief:
(§1)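 Counter-screen for cytotoxicity of hits from NS2B-NS3 protease qHTS. Overnight-attached cells (2.5 x 10^5 cells/mL, DMEM/4% FBS) were dosed in titration, incubated 24 to 48 hours, then assayed by CellTiter Glo.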

Assay [15] is described as follows: HepG2 cells viability qHTS for Zika virus inhibitors (AID 1347168). Also: % is scaled to controls: 0 for no effect and ±100 for the full control effect. The method in brief: as §1
The nature of assay [16]: Tertiary RLuc qRT-PCR qHTS assay for Zika virus inhibitors (AID 1347169). Also: nearly all actives have a fitted effect of over 55% in size. Also: potency is read from the fitted curve at half-maximal effect. An outline of the steps:
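Inhibition of ZIKV-RLuc replication in Vero cells, read as Renilla luminescence 1-1.5 hrs after live-cell substrate addition, following 48-72 hrs infection at MOI 1-2 in presence of compound.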
(Quantitative PCR measures a nucleic acid by following its amplification.)

A short description of assay [17]: qHTS to identify inhibitors of the type 1 interferon - major histocompatibility complex class I in skeletal muscle: primary screen against the NCATS Mechanism Interrogation Plate v5.0 (MIPE) Libary (AID 1347411).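 Also: plate controls were vehicle for no effect and reference inhibitor for full effect; nearly all actives have a fitted effect of over 65% in size.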 The method in brief: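 Immortalized human C25cl48 myoblasts with HiBit knocked into endogenous HLA-B*08:01 were stimulated with 4.0 ng/ml IFN-beta and exposed to compounds (11-point 1:3 titration, top 46 uM final) for 24 hrs at 37 C; HiBiT lytic luminescence measured.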

A short description of assay [18]: Counterscreen qHTS for small molecule stabilizers of the endoplasmic reticulum resident proteome: GLuc-NoTag assay (AID 1508627).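 Also: SH-SY5Y cells given compound then 100 nM thapsigargin to empty ER calcium; 0% = thapsigargin alone and -100% = DMSO vehicle control.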 An outline of the steps: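 SH-SY5Y cells stably expressing constitutively secreted GLuc (no SERCaMP tag) were pre-incubated 5 h, treated with compound for 19 h, then 100 nM thapsigargin for 4 h at 37C; medium GLuc read by coelenterazine luminescence.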
A general note: Counterscreens check selectivity or assay interference.

Assay [19] can be described thus: Confirmatory qHTS for small molecule stabilizers of the endoplasmic reticulum resident proteome: Secreted ER Calcium Modulated Protein (SERCaMP) assay (AID 1508628). Also: potency is read from the fitted curve at half-maximal effect; nearly all actives have a fitted effect of over 40% in size. An outline of the steps:
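We seeded SH-SY5Y-GLuc-SERCaMP cells, added compounds (three concentrations in the primary run, eleven up to 76.6 uM in confirmation), incubated 16 h, depleted ER calcium with thapsigargin, and read luciferase 4 h later.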

Values without a mark were called inactive. Records with an inconclusive call do not appear. The source made the active and inactive calls. Calls follow the shape of the dose curve; as a rule, active = well fitted curve in the direction sought with a large enough effect; inconclusive = small, poorly fitted or top-dose-only effect, or another doubt; inactive = no such curve, though single readings can be large; an effect the other way counts as inactive or inconclusive.

Chain of Lysine-specific demethylase 5B (Homo sapiens) (Q9UGL1 whole entry, looked up): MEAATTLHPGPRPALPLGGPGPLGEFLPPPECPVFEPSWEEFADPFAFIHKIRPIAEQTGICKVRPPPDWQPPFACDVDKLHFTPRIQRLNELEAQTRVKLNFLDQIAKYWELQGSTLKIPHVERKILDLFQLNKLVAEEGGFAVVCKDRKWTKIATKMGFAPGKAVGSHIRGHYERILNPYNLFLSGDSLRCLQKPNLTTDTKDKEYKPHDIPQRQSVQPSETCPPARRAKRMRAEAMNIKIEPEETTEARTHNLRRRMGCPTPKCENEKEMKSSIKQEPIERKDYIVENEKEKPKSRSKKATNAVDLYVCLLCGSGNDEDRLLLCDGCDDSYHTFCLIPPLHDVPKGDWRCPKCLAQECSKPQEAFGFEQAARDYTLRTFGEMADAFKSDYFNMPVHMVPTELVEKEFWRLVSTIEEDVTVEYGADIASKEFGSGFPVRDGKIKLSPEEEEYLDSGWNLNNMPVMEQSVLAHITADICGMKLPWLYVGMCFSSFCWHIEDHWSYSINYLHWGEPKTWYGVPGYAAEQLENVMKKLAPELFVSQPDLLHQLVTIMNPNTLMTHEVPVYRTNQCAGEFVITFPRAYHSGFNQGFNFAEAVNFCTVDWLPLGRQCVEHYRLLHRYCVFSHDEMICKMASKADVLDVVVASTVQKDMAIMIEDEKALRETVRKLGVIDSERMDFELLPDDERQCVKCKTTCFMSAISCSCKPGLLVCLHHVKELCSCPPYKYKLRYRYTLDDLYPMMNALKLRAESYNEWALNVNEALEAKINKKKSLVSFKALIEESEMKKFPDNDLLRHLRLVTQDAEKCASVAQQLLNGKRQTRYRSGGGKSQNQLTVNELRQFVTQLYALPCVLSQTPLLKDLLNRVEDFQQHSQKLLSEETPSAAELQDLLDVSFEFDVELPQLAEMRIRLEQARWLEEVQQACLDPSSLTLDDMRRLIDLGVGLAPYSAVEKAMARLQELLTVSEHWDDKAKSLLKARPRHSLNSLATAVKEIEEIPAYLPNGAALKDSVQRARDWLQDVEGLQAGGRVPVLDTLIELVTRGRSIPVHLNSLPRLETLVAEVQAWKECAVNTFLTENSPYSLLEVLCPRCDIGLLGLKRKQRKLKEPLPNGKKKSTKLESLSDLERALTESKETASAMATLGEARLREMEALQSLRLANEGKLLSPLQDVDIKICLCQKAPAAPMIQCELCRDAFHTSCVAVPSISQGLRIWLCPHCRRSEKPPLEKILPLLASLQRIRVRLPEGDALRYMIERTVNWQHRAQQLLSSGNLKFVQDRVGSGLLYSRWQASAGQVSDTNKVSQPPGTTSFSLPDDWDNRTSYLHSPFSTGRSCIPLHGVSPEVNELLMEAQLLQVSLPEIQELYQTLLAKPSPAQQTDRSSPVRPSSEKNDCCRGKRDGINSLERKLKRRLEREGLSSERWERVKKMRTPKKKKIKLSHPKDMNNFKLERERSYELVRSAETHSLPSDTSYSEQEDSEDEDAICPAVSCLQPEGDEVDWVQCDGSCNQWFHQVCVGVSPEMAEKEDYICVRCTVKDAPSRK
Chain of Single-stranded DNA cytosine deaminase (Homo sapiens) (Q9GZX7 whole entry, looked up): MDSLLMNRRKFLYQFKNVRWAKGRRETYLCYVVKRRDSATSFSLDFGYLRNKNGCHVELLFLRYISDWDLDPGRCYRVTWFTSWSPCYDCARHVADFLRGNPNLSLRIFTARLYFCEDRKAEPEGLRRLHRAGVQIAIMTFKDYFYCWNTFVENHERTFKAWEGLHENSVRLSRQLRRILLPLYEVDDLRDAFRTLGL
Chain of Calcium and integrin-binding protein 1 (Homo sapiens) (Q99828 whole entry, looked up): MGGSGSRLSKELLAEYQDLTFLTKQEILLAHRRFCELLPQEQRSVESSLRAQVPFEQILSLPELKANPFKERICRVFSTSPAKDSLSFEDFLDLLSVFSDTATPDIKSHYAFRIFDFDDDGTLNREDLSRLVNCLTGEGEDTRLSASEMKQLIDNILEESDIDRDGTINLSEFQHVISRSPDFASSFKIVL
Chain of Protein phosphatase 1D (Homo sapiens) (O15297 whole entry, looked up): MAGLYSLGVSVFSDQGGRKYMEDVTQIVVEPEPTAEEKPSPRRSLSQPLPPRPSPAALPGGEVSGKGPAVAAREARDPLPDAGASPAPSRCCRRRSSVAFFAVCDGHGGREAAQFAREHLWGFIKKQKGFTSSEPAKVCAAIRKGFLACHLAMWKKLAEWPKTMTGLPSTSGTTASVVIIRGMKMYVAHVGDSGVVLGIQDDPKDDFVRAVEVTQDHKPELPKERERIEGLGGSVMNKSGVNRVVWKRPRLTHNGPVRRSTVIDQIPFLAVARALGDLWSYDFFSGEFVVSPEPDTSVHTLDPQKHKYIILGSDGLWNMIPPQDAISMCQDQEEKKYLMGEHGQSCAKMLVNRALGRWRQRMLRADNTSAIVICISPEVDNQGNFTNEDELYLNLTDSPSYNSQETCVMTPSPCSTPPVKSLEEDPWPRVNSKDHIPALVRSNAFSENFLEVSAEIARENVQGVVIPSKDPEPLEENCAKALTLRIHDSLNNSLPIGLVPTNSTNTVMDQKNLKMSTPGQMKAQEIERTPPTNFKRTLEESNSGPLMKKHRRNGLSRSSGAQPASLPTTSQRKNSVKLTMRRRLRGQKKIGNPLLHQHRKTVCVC

Turning to `CNS(=O)(=O)CCc1ccc2[nH]cc(C3CCN(C)CC3)c2c1`, the compound was classed as inactive in [1], in assay [3], in assay [4] and in assay [5]. Further, the Potency entry in assay [2] and in [6] was “inactive” throughout.

Consider `CC(=O)[C@H]1CC[C@H]2[C@@H]3CCC4=CC(=O)CC[C@]4(C)[C@H]3CC[C@]12C`, for which the activity, negative = inhibition in assay [7] was -4.17%. The result in assay [8] and in assay [9] was inactive. Besides, the Potency entry in assay [6] is “inactive”.

On to `CC1=C(C(=O)O)N2C(=O)[C@@H](NC(=O)C(N)c3ccccc3)[C@H]2SC1` (stereo partly drawn), for which the activity, negative = inhibition in assay [7] is -17.9%. For the same compound, the outcome in assay [1], in assay [3], in assay [8], in assay [9] and in assay [10] was inactive. Moreover, the Potency entry in [6] is “inactive”.

With `CCN(CC)CC#CCOC(=O)C(O)(c1ccccc1)C1CCCCC1` (stereo not drawn), the activity, negative = inhibition in assay [7] is -11%. Moreover, the result in assay [1], in assay [3], in assay [8] and in assay [9] was inactive. Further, in assay [6], the Potency entry is “inactive”.

`N[C@@H](Cc1ccc(O)c(O)c1)C(=O)O`: the activity, negative = inhibition in assay [7] was 0.726%. Also, the Potency entry in assay [6] was “inactive”. Further, in assay [10], the outcome was inactive.

On to `O=C(O)c1ccc(-n2nc(-c3ccccc3O)nc2-c2ccccc2O)cc1`, for which the Potency is 11 µM (active) in assay [11], 112 µM (active) in assay [12], 35.5 µM (active) in assay [13] and 13.1 µM (active) in assay [16]. For the same compound, the Potency entry in [14], in assay [15], in [2], in assay [17] and in [6] was “inactive” each time. For the same compound, the compound was called inactive in [4] and in [5].

For the compound `CCCOc1ccc(C(=O)OCCN(CC)CC)cc1N`, the Potency entry in assay [2], in assay [17] and in [6] was “inactive” each time. Besides, the outcome in assay [4] and in assay [5] was inactive.

For the compound `CNC1CCCN(c2c(F)cc3c(=O)c(C(=O)O)cn(C4CC4)c3c2OC)C1` (stereo not drawn), the Potency result in assay [11], in assay [14], in assay [15], in [16], in assay [2] and in assay [17] was “inactive” in each case. In [6], the Potency result was “inactive”. For the same compound, the compound was called inactive in assay [4], in [5] and in assay [10].

For the compound `O=C(O)C1CCCN(CCC=C(c2ccccc2)c2ccccc2)C1` (stereo not drawn), the activity, negative = inhibition in [7] is -3.3%. Also, the compound was called inactive in assay [1], in assay [3], in assay [8] and in assay [9]. Also, the Potency result in assay [17] and in assay [6] was “inactive” each time.

As for `NC(=O)c1cccc(N)c1`, the compound was called inactive in assay [1], in [3], in [8], in [9] and in [10]. Further, the Potency result in [17] and in [6] was “inactive” in each case.

Consider `C[C@@H]1CN(c2c(F)c(N)c3c(=O)c(C(=O)O)cn(C4CC4)c3c2F)C[C@H](C)N1`, for which the Potency entry in [2], in assay [17] and in [6] was “inactive” in each case. Besides, the outcome in [4] and in [5] was inactive.

On to `CCCc1cc(C(N)=S)ccn1`, for which the Potency entry in assay [2], in assay [17] and in assay [6] was “inactive” throughout. Further, the outcome in [4] and in [5] was inactive.

Regarding `COc1c(N2CCNC(C)C2)c(F)cc2c(=O)c(C(=O)O)cn(C3CC3)c12` (stereo not drawn), the Potency entry in assay [11], in assay [14], in assay [15], in [16], in assay [2] and in assay [17] was “inactive” throughout. In addition, the Potency result in [6] is “inactive”. For the same compound, the outcome in [4], in assay [5], in [10] and in assay [18] was inactive. For the same compound, the Potency in assay [19] is 14.1 µM (active).

For the origin of these results see PubChem BioAssay (NCATS).
